These results are taken from PubChem BioAssay (Tox21).

Test [1] is described as follows: qHTS assay for small molecules that induce genotoxicity in human embryonic kidney cells expressing luciferase-tagged ATAD5 - cell viability (AID 651634; calls by dose curve; further: nearly all actives have a fitted effect of over 25% in size; further: potency means the concentration at half of the fitted maximal effect). A digest of the protocol:
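HEK293T cells expressing luciferase-tagged ATAD5 were exposed to compound or DMSO for 15.5 hr at 37C, 5% CO2. Viability was then read as live-cell protease activity by CellTiter-Fluor fluorescence after 30 min at 37C.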
On the technique in general: In qHTS, concentration-response curves come from the screen itself.

Test [2] in a line: qHTS assay for small molecule disruptors of the mitochondrial membrane potential - cell viability (AID 720634; calls by dose curve;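 further: human HepG2 liver cancer cells; series mostly up to about 83 µM; nearly all actives have a fitted effect of over 20% in size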). A digest of the protocol: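 HepG2 cells seeded overnight at 37 C, then exposed to compound or DMSO for 1 hr at 37 C, 5% CO2. m-MPI dye added, then CellTiter-Glo for 30 min at room temperature; viability read as ATP luminescence.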
A short description of test [3]: qHTS assay to test for compound auto fluorescence at 535 nm (green) in HepG2 cells (AID 720675).
The nature of test [4]: qHTS assay to test for compound auto fluorescence at 535 nm (green) in HEK293 cells (AID 720680).
The nature of test [5]: qHTS assay to test for compound auto fluorescence at 460 nm (blue) in HEK293 cell free culture (AID 720681). A digest of the protocol:
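Blue fluorescence (Ex 405/Em 460 nm, triamterene-equivalent) was read immediately after pin transfer of compound or DMSO into medium (DMEM, 10% FBS) without cells.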

Test [6] in a line: qHTS assay to test for compound auto fluorescence at 535 nm (green) in HEK293 cell free culture (AID 720682). In outline:
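Green-channel intensity (Ex/Em 485/535 nm) was recorded from compound-treated wells containing only DMEM with 10% FBS. Fluorescein provided the equivalency standard.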

The nature of test [7]: qHTS assay to test for compound auto fluorescence at 590 nm (red) in HEK293 cell free culture (AID 720683). In outline: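 Red-channel autofluorescence of compounds in culture medium (DMEM, 10% FBS), no cells, measured at 540/590 nm. Rose Bengal sodium is the reference fluorophore for equivalence.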
A short description of test [8]: qHTS assay to test for compound auto fluorescence at 590 nm (red) in HepG2 cell free culture (AID 720684). In outline: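 Steps: dispense MEM/10% FBS medium, no cells; pin compound or DMSO vehicle; read red channel, Ex/Em 540/590 nm. Output given as Rose Bengal sodium equivalents.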
The nature of test [9]: qHTS assay to test for compound auto fluorescence at 460 nm (blue) in HepG2 cell free culture (AID 720685). A digest of the protocol:
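Compound (23 nL) or DMSO pinned into cell-free MEM with 10% FBS; blue fluorescence read at 405/460 nm excitation/emission, expressed as auto-fluorescence equivalency to triamterene.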

Test [10] is described as follows: qHTS assay to test for compound auto fluorescence at 535 nm (green) in HepG2 cell free culture (AID 720686).
Test [11] is described as follows: qHTS assay to identify small molecule antagonists of the androgen receptor (AR) signaling pathway using the MDA cell line - cell viability counter screen (AID 743041; further: nearly all actives have a fitted effect of over 45% in size). A digest of the protocol:
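Cells were plated at 3,000 per well and left 5 h. Compounds in DMSO were then pinned in, followed by R1881. After 16 h at 37C, CellTiter-Fluor fluorescence gave viability.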

Test [12] has as its system thyroid hormone receptor (rat, GH3 cells). Kind of test: qHTS assay to identify small molecule agonists of the thyroid receptor (TR) signaling pathway (AID 743066; calls by dose curve).
A short description of test [13]: qHTS assay to identify small molecule antagonists of the estrogen receptor alpha (ER-alpha) signaling pathway - cell viability counter screen (AID 743074; calls by dose curve;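 further: HEK293 cells carrying ER-alpha-UAS-bla reporter stimulated with 17beta-estradiol; nearly all actives have a fitted effect of over 45% in size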).
Test [14] is described as follows: qHTS assay to identify small molecule antagonists of the estrogen receptor alpha (ER-alpha) signaling pathway using the BG1 cell line - cell viability counter screen (AID 743081).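 Further: compound given together with 17beta-estradiol as the ER stimulus; series mostly up to about 70 µM; nearly all actives have a fitted effect of over 45% in size.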
The target in a further test is Aromatase (Homo sapiens) (UniProt P11511). In words: qHTS assay to identify aromatase inhibitors (AID 743083). Further: nearly all actives have a fitted effect of over 55% in size. Further: potency means the concentration at half of the fitted maximal effect.
The nature of test [15]: qHTS assay to identify aromatase inhibitors - cell viability counter screen (AID 743084).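 Further: cells stimulated with testosterone during compound exposure; nearly all actives have a fitted effect of over 55% in size.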 Further: potency means the concentration at half of the fitted maximal effect.
Test [16] concerns the target Aryl hydrocarbon receptor (Homo sapiens) (UniProt P35869). In words: qHTS assay to identify small molecule that activate the aryl hydrocarbon receptor (AhR) signaling pathway (AID 743085). Further: nearly all actives have a fitted effect of over 15% in size. Further: potency means the concentration at half of the fitted maximal effect.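 On activation: HG2L7.5c1 human HepG2 liver cells with stably integrated DRE-driven firefly reporter; series mostly up to about 70 µM.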 In outline: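 AhR agonist activity is inferred from enhanced light output of a DRE-controlled firefly luciferase reporter in HepG2 cells, measured with ONE-Glo following 24 h treatment at 37C.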

Test [17] in a line: qHTS assay to identify small molecule that activate the aryl hydrocarbon receptor (AhR) signaling pathway - cell viability counter screen (AID 743086). Further: nearly all actives have a fitted effect of over 45% in size. Further: potency means the concentration at half of the fitted maximal effect. A digest of the protocol:
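Cytotoxicity counter screen: CellTiter-Fluor signal (30 min, 37 C) in 4000 HepG2 cells/well carrying the DRE-luciferase reporter, following 24 h compound exposure at 37 C.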

The nature of test [18]: qHTS assay to identify small molecule phospholipidosis (PLD) inducers (AID 1259344; active means well fitted curve in the direction sought with a large enough effect; an effect the other way counts as inactive or inconclusive). A digest of the protocol:
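Phospholipidosis is scored by imaging LipidTOX-stained pits in HepG2 cells exposed to compound for 24 h at 37 C; pit counts and integrated intensities per well and per cell serve as outputs.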

Test [19] has as its target Nuclear receptor subfamily 1 group I member 2 (Rattus norvegicus) (UniProt Q9R1A7). Kind of test: Rat pregnane X receptor (rPXR) activation by small molecules, qHTS assay (AID 1346983). Further: nearly all actives have a fitted effect of over 20% in size. The following applies: rPXR luciferase reporter cells, One-Glo luminescence, 24 h; max activation: hits give high values. In outline:
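Luminescent readout (One-Glo luciferase, 30 min room temperature) followed 24 hr compound treatment at 37 C of rPXR cells plated 2,000 per well and preincubated 5hr; qHTS format with compounds delivered in DMSO.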

A number with no mark means an inactive call. Inconclusive results are not listed. Active and inactive are the calls of the source. Unless noted, the call rests on the fitted dose curve; in most records, active means well fitted curve in the direction sought with a large enough effect in the repeat runs; inconclusive means weak or mixed curves; inactive means no such curve, though single readings can be large; an effect the other way counts as inactive or inconclusive.
On the % scale 0 is the no-effect control and ±100 the full control effect.

Chain of Aromatase (Homo sapiens) (P11511 whole entry, looked up): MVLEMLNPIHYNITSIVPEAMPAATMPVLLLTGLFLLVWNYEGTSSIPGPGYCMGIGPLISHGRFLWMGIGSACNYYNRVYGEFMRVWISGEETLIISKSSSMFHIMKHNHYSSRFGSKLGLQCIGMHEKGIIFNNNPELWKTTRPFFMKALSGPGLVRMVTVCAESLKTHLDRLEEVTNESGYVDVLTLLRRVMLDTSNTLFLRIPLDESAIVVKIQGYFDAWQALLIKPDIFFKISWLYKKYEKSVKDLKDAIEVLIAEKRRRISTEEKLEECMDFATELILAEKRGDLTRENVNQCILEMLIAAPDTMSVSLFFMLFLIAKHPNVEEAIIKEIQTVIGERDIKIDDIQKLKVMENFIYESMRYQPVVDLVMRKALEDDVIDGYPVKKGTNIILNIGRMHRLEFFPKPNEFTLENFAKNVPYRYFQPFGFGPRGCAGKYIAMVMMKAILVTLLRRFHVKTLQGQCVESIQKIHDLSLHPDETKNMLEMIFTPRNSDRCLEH
Chain of Aryl hydrocarbon receptor (Homo sapiens) (P35869 whole entry, looked up): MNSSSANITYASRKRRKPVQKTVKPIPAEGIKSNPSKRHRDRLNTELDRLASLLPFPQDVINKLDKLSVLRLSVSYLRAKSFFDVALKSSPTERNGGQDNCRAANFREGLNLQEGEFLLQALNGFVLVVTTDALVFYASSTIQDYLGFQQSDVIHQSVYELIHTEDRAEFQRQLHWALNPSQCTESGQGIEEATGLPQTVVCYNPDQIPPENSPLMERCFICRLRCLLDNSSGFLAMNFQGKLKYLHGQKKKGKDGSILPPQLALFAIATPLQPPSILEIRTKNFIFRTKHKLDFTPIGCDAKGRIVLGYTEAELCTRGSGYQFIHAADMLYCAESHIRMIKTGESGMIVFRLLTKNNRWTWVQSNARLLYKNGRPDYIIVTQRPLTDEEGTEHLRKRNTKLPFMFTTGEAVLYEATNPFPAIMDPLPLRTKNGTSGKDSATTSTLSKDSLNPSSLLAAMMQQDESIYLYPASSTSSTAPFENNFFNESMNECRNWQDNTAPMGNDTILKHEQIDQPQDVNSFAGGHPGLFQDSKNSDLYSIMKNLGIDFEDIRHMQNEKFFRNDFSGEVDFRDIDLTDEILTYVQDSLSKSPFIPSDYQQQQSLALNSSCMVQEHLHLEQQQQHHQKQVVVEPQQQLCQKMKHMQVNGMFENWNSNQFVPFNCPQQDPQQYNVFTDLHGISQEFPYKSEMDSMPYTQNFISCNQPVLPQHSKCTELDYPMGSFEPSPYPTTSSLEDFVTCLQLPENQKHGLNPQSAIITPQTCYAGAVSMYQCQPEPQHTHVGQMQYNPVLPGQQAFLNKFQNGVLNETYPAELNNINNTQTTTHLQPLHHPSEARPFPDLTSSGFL
Chain of Nuclear receptor subfamily 1 group I member 2 (Rattus norvegicus) (Q9R1A7 whole entry, looked up): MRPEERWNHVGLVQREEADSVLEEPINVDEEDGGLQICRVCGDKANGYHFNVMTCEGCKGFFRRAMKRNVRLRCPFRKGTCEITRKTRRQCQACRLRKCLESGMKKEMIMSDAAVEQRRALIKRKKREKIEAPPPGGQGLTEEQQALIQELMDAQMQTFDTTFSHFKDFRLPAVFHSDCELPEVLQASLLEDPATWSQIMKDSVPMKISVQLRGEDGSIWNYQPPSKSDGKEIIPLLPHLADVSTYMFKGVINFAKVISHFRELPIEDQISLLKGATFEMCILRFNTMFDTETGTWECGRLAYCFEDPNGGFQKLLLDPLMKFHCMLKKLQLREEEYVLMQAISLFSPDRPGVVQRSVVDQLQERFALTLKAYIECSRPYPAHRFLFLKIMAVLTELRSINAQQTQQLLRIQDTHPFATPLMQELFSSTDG

As to `O=C(CCl)c1ccc(Oc2ccc(C(=O)CCl)cc2)cc1`, the Potency result in test [1], in [2], in [3], in [4], in [5] and in test [6] was “inactive” each time. For the same compound, the Potency result in test [9], in test [10], in [11], in test [12], in test [13] and in test [14] was “inactive” throughout. For the same compound, the Potency entry (with Aromatase (Homo sapiens); in test [15]; in test [16]; in [17]; in [18]) was “inactive” throughout. For the same compound, the outcome in [7] and in test [8] was inactive. The max activation in test [19] is 7.38%.
As for `CCN(CC)C(=O)N[C@H]1C[C@@H]2c3cccc4[nH]cc(c34)C[C@H]2N(C)C1`, the Potency result in test [1], in test [2], in test [3], in test [4], in test [5] and in test [6] was “inactive” throughout. The Potency result in test [9], in test [10], in test [11], in test [12], in test [13] and in test [14] was “inactive” each time. Further, the Potency result (with Aromatase (Homo sapiens); in [15]; in test [17]; in test [18]) was “inactive” throughout. The result in test [7] and in [8] was inactive. Also, the max activation in test [19] is -1.74%.
`Cc1cccc(C(C)c2cnc[nH]2)c1C` (stereo not given): the Potency entry in [1], in [2], in [3], in test [4], in [5] and in test [6] was “inactive” throughout. In addition, the Potency result in [9], in test [11], in test [12], in test [13], in test [14] and in test [15] was “inactive” in each case. For the same compound, the Potency result in test [17] and in [18] was “inactive” each time. Moreover, the call in [7] and in test [8] was inactive. Also, the Potency is 29.8 µM (active) with Aromatase (Homo sapiens) and 11.9 µM (active) in test [16]. Also, the max activation in test [19] was -0.62%.
`COc1ccc2c(c1)C13CCCC[C@@H]1C(C2)N(C)CC3` (stereo not given in full): the Potency result in [1], in [2], in test [3], in test [4], in test [5] and in [6] was “inactive” each time. Also, the Potency entry in test [9], in test [10], in test [11], in test [12], in test [13] and in test [14] was “inactive” in each case. In addition, the Potency result (with Aromatase (Homo sapiens); in test [15]; in test [16]; in test [17]; in test [18]) was “inactive” throughout. In addition, the compound was called inactive in test [7] and in test [8]. Also, the max activation in test [19] was -0.312%.
With `C[C@]12CCC(=O)C=C1C=C[C@@H]1[C@@H]2CC[C@@]2(C)[C@H]1CC[C@@]2(O)CCC(=O)O`, the Potency result in test [1], in [2], in test [3], in test [4], in test [5] and in [6] was “inactive” each time. The Potency entry (in [9]; in test [10]; in [11]; in test [12]; in [14]; with Aromatase (Homo sapiens)) was “inactive” in each case. Further, the Potency entry in [15], in [16], in [17] and in test [18] was “inactive” in each case. The result in [7] and in test [8] was inactive. In addition, the max activation in test [19] was 4.24%.
For the compound `O=C1C=C2C=C[C@@H]3C[C@@]2(O1)[C@H]1CCCCN31`, the Potency is 18.8 µM (active) in test [1], 13.3 µM (active) in the test with Aromatase (Homo sapiens), 23.7 µM (active) in [15] and 15 µM (active) in test [17]. Moreover, the Potency entry in [2], in [3], in test [4], in test [5], in test [6] and in test [9] was “inactive” throughout. For the same compound, the Potency entry in test [10], in [12], in test [13], in [16] and in [18] was “inactive” throughout. Moreover, the result in [7] and in [8] was inactive. Moreover, in test [19], the max activation was -20.5%.
